This is a sample that favours compounds with a hit; in the whole collection about 2.2% have one here.
aSyn yeast inh = rescues yeast growth from alpha-synuclein toxicity | Potency, µM (highest dose often 46.1 µM), without a hit: top-dose growth rescue (activation), hits mostly activators | Yeast expressing alpha-synuclein, growth rescue, BacTiter-Glo, 24 h | 370,000 compounds, 0.14% hits; also: % of control where 0% means no effect; nearly all actives have a fitted effect of over 65% in size
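Rescue of yeast growth: cells expressing toxic alpha-synuclein, induced in galactose at OD600 0.02, incubated with compound 24 h at 30 C. ATP luminescence quantified growth; inhibitors of toxicity appear as activators.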
Abeta yeast res = restores growth of yeast expressing A-beta42 peptide | yeast expressing A-beta42, growth rescue, OD600, 48 h; response scale: 0% DMSO, 100% iron-clioquinol control | Potency, µM (titrated, usually from 46.1 µM), actives largely listed as activators | 410,000 compounds, 0.063% hits; also: nearly all actives have a fitted effect of over 55% in size
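Growth rescue measured by 600 nm absorbance after 48 h yeast culture at 30 C with compound. Values normalized between DMSO and an equimolar ferric chloride plus clioquinol control.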
TDP43 rescue = rescues yeast growth from TDP-43 toxicity. 410,000 compounds, 1.8% hits. Potency, µM (highest dose often 46.1 µM), for the others: at the top dose growth rescue (activation), most hits filed as activators. TDP-43 expressing yeast growth rescue, BacTiter-Glo, 24 h; also: % of control where 0% means no effect; nearly all actives have a fitted effect of over 50% in size
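Galactose-induced TDP-43 yeast, OD600=0.02, compound pinned; 24 hr, 30 deg C; BacTiter-Glo luminescence for growth. Inhibitors of TDP-43 toxicity read as activators.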
FUS suppressor = rescues growth of FUS-expressing yeast. Potency, µM (series often up to 76.6 µM), usual class: activators. 390,000 compounds, 0.24% hits. S. cerevisiae FUS-expressing, growth rescue, OD600, 24 h;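 also: plate controls were DMSO vehicle for no effect and reference control for full effect; nearly all actives have a fitted effect of over 55% in size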
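Galactose (2%) drives FUS expression in yeast precultured in raffinose; seeding density OD 0.005. Test compounds incubated 24hr at 30C and 99% humidity before absorbance at 600 nm was measured.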
Mito fusion act = blocks mitochondrial division or promotes mitochondrial fusion; S. cerevisiae fusion-defective mutant growth rescue, CellTiterGlo 48 h; Potency, µM (doses to about 46.1 µM), for inactives: top-dose growth rescue (activation), hits mostly activators; 320,000 compounds, 0.23% hits; AID 485298; also: % of control where 0% means no effect; nearly all actives have a fitted effect of over 45% in size
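Temperature-sensitive fusion-defective S. cerevisiae (e.g. fzo1-1, mgm1-5) were grown with compound in YPEG medium (3% ethanol, 3% glycerol) for 48 hours at 37C. Growth rescue was measured as viability by CellTiterGlo luminescence after 10 minutes at ambient.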
The depositor's hits bear a star; i = inactive; ? = inconclusive; . = no result shown; [ ] = dose if it differs, or a comment. Calls follow the shape of the dose curve; as a rule, active = well fitted curve in the direction sought with a large enough effect; inconclusive = small, poorly fitted or top-dose-only effect, or another doubt; inactive = no such curve, though single readings can be large; an effect the other way counts as inactive or inconclusive. Potency is read from the fitted curve at half-maximal effect.

SMILES	aSyn yeast inh	Abeta yeast res	TDP43 rescue	FUS suppressor	Mito fusion act
CC(=O)Nc1cc(C(F)(F)F)ccc1Oc1cccc(Br)c1	1.5%	i	11.2µM*	i	0.4%
Clc1cccc(-n2ncc3c(NC4CCCCCC4)ncnc32)c1	.	i	35.5µM*	i	.
Cc1cc(C)n(-c2nc3ccccc3c(=O)n2OCc2ccc(Cl)cc2)n1	-3.5%	i	11.2µM*	i	2.8%
CCOc1ncccc1C(=O)Nc1ccc(F)cc1	-23.6%	i	-0.8%	i	2.4%
CCOC(=O)Cn1c(=O)cc(C(F)(F)C(F)(F)F)c2c(C)nn(CC)c21	.	i	6.9%	?	.
O[C@@H]1COC(Nc2ccc(N=Nc3ccccc3)cc2)C[C@@H]1O (stereo partly drawn)	-2.4%	i	12.6µM*	i	-2.7%
COC(=O)/C(=C1/Oc2cc(C)oc(=O)c2S1)C(F)(F)F	1.3%	i	8.91µM*	.	13.0%
CC1=NN(/C(=N\c2nnc(C)s2)Nc2ccc(C(C)(C)C)cc2)[C@H](c2ccc(C)cc2)S1	-0.1%	i	35.5µM*	?	28.1%
COC(=O)c1ccc(NC(=O)CSc2nc3cc4ccccc4cc3[nH]2)cc1	.	i	4.8%	i	.
COc1cccc(/C=N/NC(=O)C(=O)Nc2ccccc2OC(F)(F)C(F)F)c1O	22.4µM*	i	-1.7%	i	6.5%
O=C(COc1cccc2cccnc12)N/N=C/c1ccccc1O	4.2%	i	1.3%	i	-0.7%
O=C(CCC1CCCCC1)Nc1ccccc1-c1ccccc1	-10.0%	i	14.1µM*	i	3.2%
Cc1cc(OCCn2nc(C(=O)O)c3ccccc3c2=O)ccc1C(C)C	-15.1%	i	20.5%	i	7.2%
S=c1[nH]nc(-c2cc3ccccc3o2)n1Cc1ccccc1	-13.0%	i	-13.8%	i	14.1µM*
CC(=O)C1=CCC(c2ccc(C)cc2)N(S(=O)(=O)c2ccc(C)cc2)C1 (stereo not drawn)	8.9%	i	18.6%	i	.
O=C(/C=C/c1c(F)cccc1Cl)N1CCc2ccccc2C1	?	i	7.94µM*	i	?
O=C(COc1ccccc1)Nc1nnc(-c2ccco2)o1	1.8%	i	?	i	9.5%
O=C(COc1ccccc1)Nc1nnc(-c2ccc(Cl)s2)o1	17.8µM*	?	8.91µM*	i	1.1%
C[C@@H]1CN([C@H](C)CO)C(=O)c2cc(NC(=O)Nc3ccc(C(F)(F)F)cc3)ccc2O[C@H]1CN(C)C(=O)Nc1ccc(F)cc1	0.5%	i	-15.8%	28.2µM*	.
Cc1ccc(S(=O)(=O)N2CCOC23CCN(C(=O)c2ccccc2Br)CC3)cc1	4.5%	.	15.8µM*	i	-12.6%
COc1ccc(S(=O)(=O)Nc2cccc3ccccc23)cc1	18.9%	.	.	.	.
Fc1ccc(-c2n[nH]c(=S)n2N=Cc2cccc(OCc3ccccc3)c2)cc1	.	.	.	i	.
O=C(COC(=O)/C=C/c1ccco1)NCc1ccco1	6.0%	i	2.5%	i	-2.8%
Cc1nc(-c2cccc(NC(=O)c3ccc(Br)o3)c2)cs1	-9.1%	i	11.2µM*	i	4.7%
Cc1ccc(-c2nc(C)sc2CC(=O)OCC(=O)Nc2ccc(F)c(Cl)c2)cc1	-6.2%	?	25.1µM*	i	.
SMILES	aSyn yeast inh	Abeta yeast res	TDP43 rescue	FUS suppressor	Mito fusion act
O=C(NCC1CCCO1)c1cccc2c1C(=O)c1ccc(N3CCC(Cc4ccccc4)CC3)cc1S2(=O)=O (stereo not drawn)	2.5%	i	-2.5%	10µM*	.
CCc1ccc(N2C=C(C(=O)OC)C(c3ccc(OC)cc3)C(C#N)=C2N)cc1 (stereo not drawn)	25.1µM*	i	?	?	.
O=C(c1ccccc1)C(I)(I)N1CCOCC1	0.4%	.	.	.	.
CCCCn1c(SCC(=O)OCC)nc2c(sc(=S)n2-c2ccccc2OC)c1=O	-14.7%	i	12.6µM*	i	2.5%
CCOC(=O)c1ccc(-n2c(-c3ccc(C)cc3)c(C)n3c4c(=O)n(C)c(=O)n(C)c4nc23)cc1	2.6%	i	9.9%	i	.
C[C@H]1[C@H](NC(=O)c2ccc(C(F)(F)F)cc2)CC[C@@]23CCCN2C(=O)CCC[C@@H]13	.	.	.	i	.
N#Cc1cccc(CNCC(=O)N2CCC3(CC2)OCCO3)c1	.	.	.	i	.
O=C(Nc1cccc(C(F)(F)F)c1)c1cccc2c(-c3cccnc3)coc12	-0.5%	i	15.8µM*	i	.
COC(=O)C(Cc1cnc(Cl)s1)(C(=O)OC)c1ccc([N+](=O)[O-])cc1[N+](=O)[O-]	11.2%	i	-7.7%	i	3.9%
COc1cc(/C=N/n2c(-c3cc(-c4ccccc4)n[nH]3)n[nH]c2=S)ccc1OCc1ccccc1	.	.	.	i	.
COCCNc1nc(Oc2cccc(F)c2)c2sccc2n1	-3.2%	i	?	i	.
CCCC1(C)C(C#N)(C#N)C1(C#N)C#N	14.6µM*	.	.	.	?
COc1ccc(-c2nnc(-c3ccc(N)cc3)o2)cc1	5.0%	i	10µM*	i	1.2%
O=C(c1cccc(Cl)c1)N(Cc1ccco1)Cc1ccccc1Cl	.	i	?	i	.
COc1ccc2c(c1)c1c(c(=O)n(-c3ccc(F)c(Cl)c3)c(=O)n1CC(=O)N1CCCC1)n2C	.	i	18.8%	i	.
COc1ccccc1N1CCN(C(=O)COc2ccc(Cl)cc2Br)CC1	28.2µM*	i	14.1µM*	i	5.8%
Oc1cccc(-n2nnnc2SCc2ccccc2F)c1	-5.2%	i	22.4µM*	i	3.5%
CN(C)c1ccc(/C=C2\NC(=O)NC2=O)cc1	-11.0%	.	.	.	.
COc1ccc(-n2nc(C(=O)NCCc3ccc(Cl)cc3)c3c4ccccc4n(C)c3c2=O)cc1	.	i	11.7%	i	.
COc1ccc(NC(=O)c2c(NCc3ccc(C)o3)sc3c2CCCCC3)c(OC)c1	.	i	4.2%	?	.
O=C(NC(=S)Nc1ccccc1N1CCCC1)c1cccs1	-0.2%	11.2µM*	?	i	2.5%
COc1ccc(C2=Nc3ccccc3N(C(=O)c3ccc4c(c3)OCO4)C2C(=O)NCc2ccccc2)cc1 (stereo not drawn)	7.1%	i	?	?	.
COc1ccc(CN2C/C(=C/C3=CCCCC3)N(C(=O)OCc3ccccc3)C2=N)c(OC)c1	.	.	.	i	.
Cc1ccc(OCc2ccccc2C)c([N+](=O)[O-])n1	4.1%	i	11.2µM*	i	-36.8%
Cc1nc2ccn(Cc3ccco3)c(=O)c2cc1C(=O)Nc1ccc(F)cc1	.	i	15.0%	i	.
Cc1ccc([N+](=O)[O-])cc1S(=O)(=O)N1CCCC1	1.6%	i	?	i	0.9%
N/C(=N\OC(=O)c1ccc(Br)cc1)c1cccc([N+](=O)[O-])c1	-17.1%	i	10µM*	i	0.6%
Cc1ccc(CCNc2ncnc3onc(-c4ccc(Cl)cc4)c23)cc1	.	i	20.7%	i	.

From PubChem BioAssay
